G9a inh = G9a (human) methyltransferase inhibition | Q96KQ7 | G9a H3K9 monomethylation, AlphaScreen, 2 h | Potency, µM (top dose mostly 102 µM), for the others: at the highest dose activity, negative = inhibition, hits mostly inhibitors | 8.8% of 350,000 active; also: potency is read from the fitted curve at half-maximal effect; % is scaled to controls: 0 for no effect and ±100 for the full control effect; nearly all actives have a fitted effect of over 75% in size
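AlphaScreen read-out: biotin-H3K9 peptide (500 nM) methylation by 20 nM enzyme with 20 uM SAM, 2 h at room temperature after 15 min compound preincubation; anti-monomethyl H3K9 antibody plus donor/acceptor beads, 10 min dark.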
JMJD2A Tudor = blocks the human JMJD2A Tudor domain; O75164; AID 504339; Potency, µM (series often up to 114 µM), without a hit: at the highest dose activity change, negative = inhibition, usual class: inhibitors; AlphaScreen JMJD2A-Tudor / H3K4me3 peptide binding; 4.4% of 390,000 active; also: potency is read from the fitted curve at half-maximal effect; % is scaled to controls: 0 for no effect and ±100 for the full control effect; nearly all actives have a fitted effect of over 50% in size
CtBP-E1A inh = CtBP/E1A binding inhibition. 0.49% of 340,000 active. AlphaScreen GST-E1A/His-CtBP binding, 1536-well; hits give low values. activity change, % (no concentration beside the values). AID 651724; in the data active = activity change below about -65%; inconclusive = mostly about -30% to -63%; also: % is scaled to controls: 0 for no effect and ±100 for the full control effect
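GST-E1A and His-tagged CtBP (125 nM each as 5X stock) were preincubated with pin-transferred compound for 2 h at 37 °C in the dark, then glutathione donor and nickel acceptor beads were added for 1 h before AlphaScreen reading.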
HP1b chromo inh = inhibitors of HP1-beta chromodomain binding to methylated histone tails; Potency, µM (series often up to 114 µM), for the others: top-dose activity change, negative = inhibition, actives largely listed as inhibitors; AID 540317; AlphaScreen HP1-beta / biotin-H3K9me3 peptide binding; P83916; 0.56% of 390,000 active; also: potency is read from the fitted curve at half-maximal effect; nearly all actives have a fitted effect of over 70% in size
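Compound inhibition of the preformed complex between 50 nM HP1-beta and 50 nM biotinylated H3K9me3 peptide was read by AlphaScreen. Buffer was PBS pH 7.4 with 0.01% Tween-20. Incubations ran 30 min at room temperature, with 10 ug/mL donor/acceptor beads.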
Six1-Eya2 inh = blocks human Six1 binding to Eya2; Q15475+O00167; AlphaScreen GST-Six1/His-Eya2 binding, biochemical; hits give low values; activity change, % (test concentration not listed); 0.56% of 360,000 active; in the data active = activity change below about -65%; inconclusive = mostly about -30% to -63%; also: % is scaled to controls: 0 for no effect and ±100 for the full control effect
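GST-Six1 + His-Eya2 (5X stock: 250/500 nM); Tris pH 8.0, 300 mM NaCl, 0.05% BSA, 0.02% Tween 20; GSH donor/Ni acceptor beads; 1 h 37 °C dark; AlphaScreen readout.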
BAZ2B inh = BAZ2B (human) inhibition. AlphaScreen BAZ2B-H3K14Ac peptide displacement. Potency, µM (highest dose often 114 µM), without a hit: top-dose activity change, negative = inhibition, actives largely listed as inhibitors. Q9UIF8. 4.4% of 360,000 active; also: potency is read from the fitted curve at half-maximal effect; % is scaled to controls: 0 for no effect and ±100 for the full control effect; nearly all actives have a fitted effect of over 60% in size
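AlphaScreen luminescence quantifies BAZ2B engagement of H3K14Ac peptide; the protein and biotinylated peptide are both at 50 nM final, buffer PBS pH 7.4 with 0.01% Tween-20, all steps at room temperature.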
* marks the source's active call; other numbers are inactive results; ? = inconclusive; nt = no result shown; [ ] = dose if it differs, or a comment. Rows were chosen to be rich in hits. Some 10% of all compounds tested hit in one or more screens of this group. Unless noted, calls follow the shape of the dose curve; as a rule, active = well fitted inhibition curve with a large enough effect; inconclusive = small, poorly fitted or top-dose-only effect; inactive = no such curve, though single readings can be large or run the other way.

SMILES	G9a inh	JMJD2A Tudor	CtBP-E1A inh	HP1b chromo inh	Six1-Eya2 inh	BAZ2B inh
COc1ccccc1N1CCN(C(=O)c2cc(-c3ccc(F)cc3)[nH]c2C)CC1	50µM*	56µM*	-2	?	-7	?
C[C@H](NC(=O)C1CC(=O)N(c2ccc3c(c2)OCO3)C1)C(=O)NC1CCCCC1 (stereo partly drawn)	13%	?	-5	15%	7	0%
O=S1(=O)C=C(Sc2nc3cc(Cl)ccc3o2)c2ccccc21	45µM*	?	1	-11%	-7	-24%
COc1ccc(C(=O)CN2CCN(S(=O)(=O)c3ccc(F)cc3)CC2)cc1	?	-6%	nt	29%	nt	3%
COc1ccc(S(=O)(=O)NCC(c2ccco2)N2CCc3ccccc32)cc1 (stereo not drawn)	?	?	-12	?	-21	?
Oc1c(/C=N/c2ccccn2)sc2ccccc12	8.9µM*	?	-2	-21%	3	40µM*
CS(=O)(=O)Nc1ccc([N+](=O)[O-])cc1OC1CCCCC1	25%[59 µM]	nt	nt	nt	nt	nt
O=C(C1CCN(c2nc3ccccc3[nH]2)CC1)N1CCN(c2ccccc2)CC1	-5%[59 µM]	-2%	nt	27%[57 µM]	nt	-1%
COC(=O)c1cc(C(=O)Nc2cc(C)ccn2)cc([N+](=O)[O-])c1	50µM*	-18%	-3	17%	4	-9%
Oc1ccc(NC(=S)N=Nc2c(O)[nH]c3ccc(Br)cc23)cc1	?	32µM*	?	?	?	20µM*
CCn1cc(C(=O)O)c(=O)c2cnc(N3CCN(C(=S)Nc4ccccc4Cl)CC3)nc21	56µM*	-2%	?	6%	-16	-4%
COc1cccc(OC)c1C(=O)NC(=S)Nc1ccc2oc(-c3ccncc3)nc2c1	-8%	-8%	5	28%	2	-4%
O=S(=O)(c1ccccc1S(=O)(=O)N1CCCCC1)N1CCCCC1	5%	0%	-8	15%	-5	3%
CCN(C(=O)CCc1nc(-c2ccc(C)cc2)no1)c1cccc(C(F)(F)F)c1	48%[59 µM]	15%	nt	58%	nt	37%
O=C(NCc1ccc(Cl)cc1)C1CCN(S(=O)(=O)Cc2ccccc2)CC1	-8%[59 µM]	-2%	nt	34%	nt	7%
Cc1ccc2sc(N(CCN(C)C)C(=O)c3ccc(S(=O)(=O)N4CC(C)OC(C)C4)cc3)nc2c1C (stereo not drawn)	50µM*	?	-8	-3%	-12	?
Cc1nc2ccc(S(=O)(=O)Nc3cccc(-c4nc5cccnc5s4)c3C)cc2s1	50µM*	-31%	-5	-2%	-3	-34%
Cc1c(/C(O)=C2\C(=O)C(=O)N(CCCN(C)C)C2c2ccccc2)cnn1-c1ccccc1 (stereo not drawn)	-4%[59 µM]	-22%	-18	33%	3	-21%
CCOCCCNCC(=O)Nc1ccc(OC(F)(F)F)cc1	50µM*	40µM*	5	?	5	79µM*
COc1cccc(C)c1NC(=O)C(OC(=O)CNC(=O)c1ccccc1)c1ccccc1 (stereo not drawn)	nt	-9%	nt	nt	nt	nt
c1cc(N2CCCC2)ccc1C(c1nnnn1C1CCCCC1)N1CCOCC1 (stereo not drawn)	10µM*	?	-3	-18%	-13	?
C/C(=N\Nc1ccc([N+](=O)[O-])cc1)c1ccc(N)cc1	7.1µM*	?	6	-30%	-5	-3%
CCOc1[nH]c(/N=C/c2ccc(OC)cc2)c(C#N)c1C#N	nt	25µM*	nt	?	nt	nt
O=S(=O)(N/N=C/c1cccc(OC2CSC2)c1)c1ccccc1	?	-23%	4	-1%	0	-12%
CC1CCN(C(=S)c2ccc([N+](=O)[O-])cc2)CC1	7.9µM*	-34%	-1	?	-23	?
SMILES	G9a inh	JMJD2A Tudor	CtBP-E1A inh	HP1b chromo inh	Six1-Eya2 inh	BAZ2B inh
CCOC(=O)c1ccc(NC(=O)c2nc[nH]c2C(=O)NC[C@@H](C)O)cc1	nt	nt	-4	nt	-3	nt
CC(=O)Nc1ccc(S(=O)(=O)c2cc(O)ccc2O)cc1	13µM*	-13%	-16	?	6	-37%
O=c1c2[nH]c3ccsc3c2cnn1Cc1ccccc1F	nt	-3%	nt	nt	nt	nt
Cc1ccc(NC(=O)C(C)N2C(=O)c3ccccc3C2=O)cc1S(=O)(=O)N1CCOCC1 (stereo not drawn)	-3%	-4%	nt	35%	13	-11%
COc1ccc(NC(=S)c2ccc3ccccc3n2)cc1	7.9µM*	40µM*	?	10µM*	?	11µM*
COC(=O)/C(=C1/Oc2ccc(C(C)(C)C)cc2S1)C(F)(F)F	19%[59 µM]	-9%	1	37%	8	-5%
O=C(Oc1ccc2c(=O)c(Oc3ccc4ccccc4c3)coc2c1)c1cncc(Br)c1	-12%[59 µM]	-9%	-2	29%	0	9%
COc1ccc(NC(=O)C2CCCN2C(=O)NCc2ccccc2)cc1 (stereo not drawn)	-4%[12.7 µM]	14µM*	-23	1%	1	3%
O=C(Oc1ccccc1)n1c(=S)oc2ccccc21	3.5µM*	20µM*	13	-12%	14	-4%
NC(=S)NN=C1C2CC3CC(C2)CC1C3	14µM*	-17%	13	-24%	1	-11%
COc1ccc2c(c1)Cc1sc(NC(=O)c3ccccc3C)nc1-2	?	?	nt	2%	nt	-9%
COc1ccc(/C=C2/SC(=S)N(NS(=O)(=O)c3ccc(C)cc3)C2=O)cc1	?	?	-4	?	9	40µM*
c1ccc(Cc2nnc3sc(-c4ccc5c(c4)OCCO5)nn23)cc1	10µM*	-4%	0	30%	-7	3%
CCn1c2ccccc2c2cc(NC(=O)CSc3nnc(-c4ccc(OC)c(OC)c4)n3N)ccc21	0%[12.7 µM]	22%	-6	13%	1	-24%
O=C(NC(=S)Nc1ncc(Br)cc1Br)c1cncc(Br)c1	2%[59 µM]	50µM*	3	21%	-3	-2%
CCOC(=O)C1CCCCN1S(=O)(=O)c1csc(C(N)=O)c1 (stereo not drawn)	-30%[59 µM]	-4%	nt	52%	nt	?
Cc1ccc2c(c1)c1c(c(=O)n(-c3ccccc3)c(=O)n1CC(=O)N1CCCC1)n2C	3%[59 µM]	-2%	nt	38%	nt	3%
CCc1cccc(CC)c1NC(=O)CN1CCN(S(=O)(=O)c2ccccc2)CC1	45µM*	-10%	-3	8%	0	-15%
COc1ccc(N2CCN(C(=O)CSc3ccccc3)CC2)cc1	?	-29%	-7	4%	-12	79µM*
